Source: PubChem BioAssay
The full list was thinned out, with hits kept by preference.
DT40 TDP1 no CPT – qHTS for Inhibitors of human tyrosyl-DNA phosphodiesterase 1 (TDP1): qHTS in cells in absence of CPT; DT40 Tdp1-/- hTDP1 cells, no CPT, ATP luminescence, 48 h; Potency, µM (series often up to 46.2 µM), inactives show at the highest dose activity change, negative = growth inhibition, hits mostly inhibitors; hit rate 15% among 420,000; further: potency means the concentration at half of the fitted maximal effect; nearly all actives have a fitted effect of over 55% in size
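Chicken DT40 Tdp1-/- cells stably complemented with human TDP1 were seeded at 400 cells/well with DMSO in place of 20 nM camptothecin. After compound pinning, cells grew at least 48 hr at 37 °C; viability read by CellTiter-Glo luminescence.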
IL-1B inflam inh – inhibitors of inflammasome signaling (IL-1 beta secretion); activity change, % at 57.5 µM; THP-1 LPS/ATP IL-1B secretion, AlphaLISA, 16 h; stronger effect = lower value; hit rate 4.7% among 360,000; in the data active means activity change below about -50%; inconclusive means mostly about -30% to -49%
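Secreted IL-1B measured by AlphaLISA bead assay after 16 h compound exposure of THP-1 cells; compounds (final up to 57.5 uM) added 1 h before LPS (250 ng/mL) and ATP (1.25 mM) stimulation; lower signal means less secretion.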
ALOX12 inh – ALOX12 (human) lipoxygenase inhibition; P18054; purified 12hLO, xylenol orange hydroperoxide absorbance; Potency, µM (top dose mostly 108 µM), for the others: at the highest dose activity change, negative = inhibition, most hits filed as inhibitors; hit rate 1.1% among 580,000; further: potency means the concentration at half of the fitted maximal effect
Target sequence (P18054 whole entry, looked up): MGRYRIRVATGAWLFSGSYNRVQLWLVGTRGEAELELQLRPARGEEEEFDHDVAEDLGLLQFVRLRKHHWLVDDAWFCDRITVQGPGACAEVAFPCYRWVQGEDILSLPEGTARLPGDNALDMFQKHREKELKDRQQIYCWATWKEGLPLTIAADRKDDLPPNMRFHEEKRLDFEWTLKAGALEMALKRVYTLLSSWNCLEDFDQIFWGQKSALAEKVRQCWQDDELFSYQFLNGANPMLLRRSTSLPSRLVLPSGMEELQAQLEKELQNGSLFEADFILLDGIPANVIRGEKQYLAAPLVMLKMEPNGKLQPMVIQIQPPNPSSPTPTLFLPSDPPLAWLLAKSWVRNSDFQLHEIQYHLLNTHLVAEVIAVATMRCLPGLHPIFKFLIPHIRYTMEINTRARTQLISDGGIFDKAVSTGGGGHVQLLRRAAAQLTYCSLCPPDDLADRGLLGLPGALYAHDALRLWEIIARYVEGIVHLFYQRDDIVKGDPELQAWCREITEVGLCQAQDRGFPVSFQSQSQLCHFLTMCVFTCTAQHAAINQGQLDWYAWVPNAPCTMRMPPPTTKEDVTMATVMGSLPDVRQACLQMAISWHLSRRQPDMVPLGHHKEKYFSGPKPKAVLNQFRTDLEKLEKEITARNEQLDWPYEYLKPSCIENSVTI
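Purified human 12hLO at 150 nM in 25 mM Hepes, 0.01% Triton X-100, pH 7.0, preincubated 15 min at room temperature with compound. Reaction started with 40 uM arachidonic acid, 30 min at room temperature. Hydroperoxide measured by Fe-xylenol orange, 573/405 nm absorbance ratio.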
DT40 TDP1 CPT – growth inhibition of DT40 Tdp1-/-;hTDP1 cells with camptothecin (screen for TDP1 inhibitors). chicken DT40 Tdp1-/-;hTDP1 cells + 20 nM CPT, ATP luminescence, 48 h. Potency, µM (top dose mostly 46.2 µM), inactives show top-dose activity change, negative = growth inhibition, usual class: inhibitors. hit rate 12% among 420,000. AID 686979; further: potency means the concentration at half of the fitted maximal effect; nearly all actives have a fitted effect of over 55% in size
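Chicken DT40 Tdp1-/- cells stably complemented with human TDP1 were seeded at 400 cells/well in medium containing 20 nM camptothecin, exposed to pin-transferred compounds, and grown at 37 °C for at least 48 hr. Viability was read as ATP luminescence.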
HT1080 IDH1KD tx – kills HT-1080 cells with IDH1 knockdown. HT-1080 IDH1 knockdown viability, ATP luminescence, 48 h. Potency, µM (top dose mostly 46.1 µM), for inactives: at the highest dose activity, negative = toxicity, usual class: cytotoxic. hit rate 2% among 360,000;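 further: potency means the concentration at half of the fitted maximal effect; 0% = DMSO wells and -100% = cell-free medium wells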
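Assay cells: HT-1080 with IDH1 knockdown, 750 per well, RPMI/5% FBS. Exposure: 48 h at 37 °C following 2 h pre-incubation. Read: CellTiter-Glo luminescence; fitted concentration-response, curve class assigned.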
HT1080-NT tox – kills 2HG-producing HT-1080-NT fibrosarcoma cells; Potency, µM (highest dose often 46.1 µM), inactives show at the highest dose activity, negative = less viability, usual class: cytotoxic; hit rate 1.6% among 360,000; HT-1080-NT fibrosarcoma viability, CellTiter-Glo ATP luminescence, 48 h;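 further: NT is the 2HG producing partner of a matched IDH1 knockdown line; potency means the concentration at half of the fitted maximal effect; 0% = DMSO-treated cells and -100% = media-only wells without cells; nearly all actives have a fitted effect of over 55% in size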
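A 48-hour cytotoxicity screen used HT-1080-NT cells plated 2 hours before compound delivery. ATP-based CellTiter-Glo luminescence measured viability, normalized to DMSO and no-cell controls.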
Starred values were filed as active, the others as inactive; ? = inconclusive; . = not tested or not shown; [ ] = dose if it differs, or a comment. Unless noted, the call rests on the fitted dose curve; in most records, active means well fitted curve in the direction sought with a large enough effect; inconclusive means small, poorly fitted or top-dose-only effect, or another doubt; inactive means no such curve, though single readings can be large; an effect the other way counts as inactive or inconclusive. Unless noted, on the % scale 0 is the no-effect control and ±100 the full control effect.

SMILES	DT40 TDP1 no CPT	IL-1B inflam inh	ALOX12 inh	DT40 TDP1 CPT	HT1080 IDH1KD tx	HT1080-NT tox
Cc1cccc(Nc2nc3c(s2)CCCC3)c1	18µM*	-5	?	23µM*	0%	-6%
CCOCCOC(=O)COc1ccc2c(=O)c(Oc3ccccc3Br)coc2c1	.	.	12%	.	.	.
C=CCC[C@@H](Cc1ccc(F)cc1)C(=O)OCCNC(=O)[C@@H](CC=C)CC(=O)N(CCO)Cc1ccccc1	21µM*	-61*	-12%	21µM*	-8%	-13%
CCC(C)Cn1cnc2c(Sc3c([N+](=O)[O-])ncn3C)nc(N)nc21 (stereo not drawn)	23µM*	-56*	-18%	16µM*	?	?
COc1ccc(S(=O)(=O)N2CCN(Cc3nc4ccc(C)cc4o3)CC2)cc1Cl	?	.	-18%	18µM*	.	.
CC1CCCN(c2ccc(C(=O)O)cc2NS(=O)(=O)c2ccc(Br)s2)C1 (stereo not drawn)	.	.	5.6µM*	.	.	.
COc1ccc2c(COC(=O)c3ccc(F)cc3)cc(=O)oc2c1	.	.	-1%	.	.	.
COCCn1c(=S)[nH]c2cc(C(=O)N3CCCC(C)C3)ccc2c1=O (stereo not drawn)	?	15	-7%	26µM*	-14%	-4%
O=C(NCCN1CCOCC1)c1ccc2ccccc2c1	-14%	18	151%	21µM*	-15%	-7%
CC/C=C/CCO	.	.	-1%[176 µM]	.	.	.
COc1cccc(NC(=O)C2(C)CCN2CCc2ccccc2)c1 (stereo not drawn)	?	17	-2%	23µM*	-4%	8%
N#CCC(=O)N/N=C/c1c(-c2ccccc2)n(-c2ccccc2)c2ccccc12	21µM*	-10	-35%	?	-6%	-8%
Cc1ccc(NC(=O)C(=O)NCCN2CCN(C(=O)C(c3ccccc3)c3ccccc3)CC2)cc1	18µM*	?	0%	18µM*	14%	2%
O=c1oc(CCCO)cc2ccc(C#Cc3ccsc3)cc12	18µM*	-8	-4%	?	5%	2%
COc1ccc(NC(=O)COC(=O)c2cc(OC)c(OC)cc2NC(=O)c2ccco2)cc1OC	21µM*	-8	-2%	?	?	?
CC1(C)Cc2nc3sc4c(=O)n(CC(=O)NCc5ccco5)cnc4c3cc2CO1	8.2µM*	36	-7%	4.6µM*	10µM*	?
CCOC(=O)N1CCN(Cc2nc3c(c(=O)n(C)c(=O)n3C)n2CC(=O)OC)CC1	.	.	-17%	.	.	.
COc1cc(C(=O)Nc2cccc(NC(=O)c3cccs3)c2)cc(OC)c1OC	21µM*	-27	17%	21µM*	0%	-3%
COc1ccc(-c2ccc(NS(=O)(=O)c3ccccc3)cc2)nn1	15µM*	.	-2%	?	.	.
COc1ccccc1CC(=O)N1CCCN(CCc2ccccc2)c2ccccc21	.	.	-23%	.	.	.
Cc1nc(-c2ccccc2Cl)sc1C(=O)N[C@@H](C)C(=O)O	.	.	2%	.	.	.
CCNC(=S)N(CCc1ccccc1C)Cc1cc2cc(OC)c(OC)cc2[nH]c1=O	3%	-2	?	-18%	3%	1%
O=C(CC(c1ccc(Cl)cc1)c1c[nH]c2ccc([N+](=O)[O-])cc12)N1CCOCC1 (stereo not drawn)	.	.	8.9µM*	.	.	.
O=C(NCC1CN(CC2CC2)CC12CN(c1ccccc1)C2)Nc1ccccc1 (stereo not drawn)	.	.	13%[176 µM]	.	.	.
Cc1cccc(N=Cc2ccccc2[N+](=O)[O-])c1	.	.	7%	.	.	.
SMILES	DT40 TDP1 no CPT	IL-1B inflam inh	ALOX12 inh	DT40 TDP1 CPT	HT1080 IDH1KD tx	HT1080-NT tox
CC1CC(C)CN(C(=O)c2ccc3c(c2)N(Cc2ccccc2)CCS3)C1 (stereo not drawn)	?	?	.	?	-11%	10%
N#C/C(=C/c1cccn1-c1cccc(C(=O)O)c1)c1ccc(Cl)cc1	-8%	-6	45µM*	0%	-15%	-25%
CC(C)(C)c1ccc2c(c1)C(=O)c1ccccc1C2=O	?	25	-29%	?	-18%	-17%
Cc1cccc(C)c1Nc1c(-c2ccccn2)nc2ccc(Cl)cn12	?	.	?	6%	.	.
CCCCCc1c(-c2cccc(Cl)c2)ncn1CCc1ccccc1OC	23µM*	0	-20%	23µM*	-15%	-18%
CCCNC(=O)NC(=O)CSc1cc(C)c2ccccc2n1	.	.	-28%	.	.	.
Cc1[nH][nH]c(=O)c1C(c1ccc(-c2ccc(F)cc2)o1)c1c(C)[nH][nH]c1=O	?	?	?	?	-29%	?
O=C(CSc1n[nH]c(-c2cccs2)n1)NCCc1ccccc1	?	25	-22%	?	-3%	-9%
CNc1nnc(-c2cc3cc(Cl)ccc3oc2=O)s1	1%	-7	238%	-21%	1%	12%
Cc1ccc(-c2csc(Nc3ccccn3)n2)cc1C	.	.	32µM*	.	.	.
COc1ccc(-c2cc(-c3nnc(COC(=O)C4CC4C)o3)c3ccccc3n2)cc1OC (stereo not drawn)	16µM*	-53*	-15%	21µM*	10%	4%
Cc1cc(=O)n2[nH]c(N)c(N=Nc3ccccc3)c2n1	29µM*	0	-19%	?	-21%	0%
Cc1cc(SC#N)cc(C)c1N	.	.	-18%	.	.	.
COC[C@@H]1CN(S(=O)(=O)c2ccc(C)cc2)C[C@H]1c1nc(C)no1	.	.	32%	.	.	.
CN(Cc1cc(=O)n2cc(Cl)ccc2n1)Cc1ccc(F)cc1F	.	.	15%	.	.	.
COc1ccc(C(=O)NC(=S)NC(C)C)cc1Br	?	0	4µM*	?	?	?
Nc1nc(N)c2ncn(C3C=CC(CO)C3)c2n1 (stereo not drawn)	9.2µM*	16	?	6.5µM*	4%	20%
CCOc1ccc(N2C(=O)c3ccccc3NC2(C)CC)cc1 (stereo not drawn)	-36%	-24	131%	-10%	?	-23%
CCC[C@H]1CN(C(=O)c2cccc(N3CCOCC3)c2)C[C@@H]1N	.	.	-19%	.	.	.
O=C(NCCN1CCC(n2c(=O)[nH]c3ccccc32)CC1)c1cccc(F)c1	-23%	-74*	45µM*	-29%	-10%	13%
CCOc1ccccc1NC(=O)c1sc2nc(-c3ccc(OC)cc3)ccc2c1N	13µM*	.	-18%	21µM*	.	.
COCCCNC(=O)c1cnc2sc(N3CCCCCC3)nn2c1=O	-10%	.	?	-9%	.	.
O=[N+]([O-])c1cccc(/C=N/Nc2nc(N3CCOCC3)nc(N3CCOCC3)n2)c1	?	-1	-9%	-5%	-1%	1%
O=C(OCc1cccc(F)c1)c1ccc(C2Nc3ccccc3S(=O)(=O)N2)cc1 (stereo not drawn)	.	.	16%	.	.	.
CCCOc1ccc(C(=O)NC(=S)NNC(=O)c2c(-c3ccccc3)noc2C)cc1	?	74	11%	23µM*	?	?
CN(C)Cc1c(C(=O)N/N=C/c2cccc(OCc3c(F)cccc3Cl)c2)nnn1-c1nonc1N	7.3µM*	0	7%	9.2µM*	-1%	-1%
